Over roughly 25,000 sequences, “ln(normalized median fluorescence intensity)” has its median near 6.7; the highest 2% begin near 10. This is one part of a sample in which the highest values are shown more often than they occur.

The subject of the assay is PfHDP1 homeodomain (GST-tagged). The assay can be described thus: gcPBM binding intensity (ln(normalized median fluorescence intensity)); higher = stronger DNA binding. Put shortly: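 An Agilent 4 × 180k array of primer-extended double-stranded 36-bp intergenic genomic probes, with negative controls, was incubated for 1 h with GST-tagged P. falciparum DNA-binding domains expressed in E. coli. Alexa488 anti-GST antibody detected bound protein, scanned at 488 nm. Binding intensity is the highest Masliner-normalised natural-log median intensity across replicate spots of either probe orientation.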
Regarding “GATAAATGTATATATGCATGCACATATATTTATACA [TGCATGCA_site748]”, the “gcPBM binding intensity (ln)” value came out at 8.96. In the case of “CAAAAAAACAAACACACACACACACCCATATATATA [CACACA_site3653]”, the “gcPBM binding intensity (ln)” value stood at 6.85. Consider “ACTAAACTTTTATGTACACACATATAACATTAATTT [CACACA_site5276]”, for which the “gcPBM binding intensity (ln)” value was found to be 6.98. Take “TGTAGTCTGGAGAAAAGTACATAGTATCTGATAACC [XGTACX_site2018]”: the “gcPBM binding intensity (ln)” value was 6.4. With “TATGATATCTATAATACACACATATACATAAGATCT [CACACA_site6652]” the figure was 6.6. As to “AATTTTTTTTTTTTGTTGCACTTTTAGAGTTTTAAT [GTGCAC_site9519]”, the “gcPBM binding intensity (ln)” value amounted to 7.37. As to “TATATATATATATGTACACACATCAATCATATTAAC [CACACA_site1946]”, the “gcPBM binding intensity (ln)” value stood at 9.26. In the case of “ATATTTTACATATTTGCACACATATATTTATATACA [CACACA_site855]” it was 10.7; in that of “TCATAAACATTATGCACACAAAAATAAAAAAAAATA [CACACA_site1115]”, 10.2; in that of “TTTGTTTTTTTGAGAGTGCAATATATATAAAAAGGG [GTGCAC_site9691]”, 9.35.

As for “TATTTTATATTTTATGCACACTTATAAGAAATATGT [CACACA_site5647]”, the “gcPBM binding intensity (ln)” value was found to be 9.42. “ATCATTTTTAAAGGAACACACAAAAAAAATTAAAAT [CACACA_site4878]”: the “gcPBM binding intensity (ln)” value was determined as 6.76. Consider “TAATGATAAATACATACACACAAAAAATGATATATA [CACACA_site7258]”, for which the “gcPBM binding intensity (ln)” value was determined as 6.48. With “ATATATTTTATACATACACACATATATATATTTTTT [CACACA_site3940]” the figure was 6.83; with “AACATATAAAAATGTGCACACACACCCATATATATA [CACACA_site1525]”, 10.7; with “AAAATATTTATATTTACACACACATAATACATATAT [CACACA_site32]”, 6.84. In the case of “AAAAAAAAAAAAAAATGTACATATATATATTATAAA [XGTACX_site518]” it was 6.33. Consider “TATGTCAATTTTCATACATGCGCATAATCTTTATTT [TGCATGCA_site807]”, for which the “gcPBM binding intensity (ln)” value was 7.53. As for TATTTATTTTTTTTTGTGCACTTAATATAATCTTAC, the “gcPBM binding intensity (ln)” value is 9.51. With “AAAAAAAAAAAACACACACACACACCCATATATAAA [CACACA_site1170]” the figure was 6.79; with “AAGAAAAGCATAGATGCACACATATATATATATATA [CACACA_site8675]”, 9.35.

With TTTAACATTTCAGATGTGCACATTTTCCGAACCAGT, the “gcPBM binding intensity (ln)” value is 10.9. As to “TAATAATTATTGCACGCACACAAAAACCTATAGATT [CACACA_site2931]”, the “gcPBM binding intensity (ln)” value was determined as 10.6. In the case of “ACTATATATATAAGTGCATGTTCATTATACCTAAAG [TGCATGCA_site696]” it was 7.49; in that of “TTATAAAAAATTTTAGTGCATATATGATTTATATAT [GTGCAC_site9831]”, 9.44. With “AATCCACTTTTTTATGTTATACAATATAAATTAAAT [XGTACX_negctrl_site446]”, the “gcPBM binding intensity (ln)” value was found to be 6.71. With “AATATTTATTTTTTTGCACACATATTTTACATTTTA [CACACA_site3182]” the figure was 10.3; with “TAGTATGATAACTTGGGTACATAAATATGGAGTATC [XGTACX_site1296]”, 6.81; with “AAATAATTATTTATCACACATATGTATTTATATATA [CACACA_site4589]”, 6.66. “CCACAAGTATATAGTAGTACAATTTTTTTCTCTTTA [XGTACX_site4403]”: the “gcPBM binding intensity (ln)” value turned out to be 6.12. In the case of “TTATGTTGTAAATGCACACATACATATACGCAGTTT [CACACA_site3015]” it was 9.92; in that of “TTATGTCATAAATGCACACATATATATATACATATA [CACACA_site1588]”, 10.5.

Take “ATTGTATGCACGTCTGCACACTTTTTTTTTTTTTTT [CACACA_site2082]”: the “gcPBM binding intensity (ln)” value came to 11. As for TCCTATATCACAAATGTGCACAGAAAAAAAAAATAT, the “gcPBM binding intensity (ln)” value was 11. On to “AATATCATCAAACGCACACATACATAAATATATTAT [CACACA_site2174]”, for which the “gcPBM binding intensity (ln)” value turned out to be 7.74. As for “AAAATATTTATTACTTCACACATTATTGTATTTATA [CACACA_site5082]”, the “gcPBM binding intensity (ln)” value is 6.5.

Regarding “TAAAGATATAAATGCACACGTATTAAAAAAAAAATA [CACACA_site952]”, the “gcPBM binding intensity (ln)” value worked out at 9.54.

Regarding “CCTTGTCTTTTTTTTTTTTTTTTTTCTTCTTATTTT [GTGCAC_negctrl_site523]”, the “gcPBM binding intensity (ln)” value was 6.24. In the case of “ACCTATTTCAAACACACACACACACTAGCAAACATA [CACACA_site4695]” it was 7.26; in that of “TTTCTTTTTAAATATATACACACCGTGGGTACATAT [CACACA_site9102]”, 6.81; in that of “CTTGTCATTTGGCACACACACATGTATAGGTTATTA [CACACA_site5656]”, 6.72. In the case of “CATATTTATAAATATAAACACACAACATTATATGCA [CACACA_site9065]”, the “gcPBM binding intensity (ln)” value is 6.82. On to “CCTATAAAACCATATACACACATATAAATAAAAAAA [CACACA_site7809]”, for which the “gcPBM binding intensity (ln)” value worked out at 6.58. With “ATAATATATTTTTGAACACACAATATAGATTTATAT [CACACA_site7857]” the figure was 6.35; with “AATGTAGAAATGGGTGCACACACATATATAATATAT [CACACA_site8799]”, 10.2; with “AAGGGTTGCCTGTGTAGTACATATATATATATATAT [XGTACX_site8555]”, 9.24.
